Data taken from ChEMBL document CHEMBL3988442, “University of Dundee, Small-Polar-MMV Screening Library” (2021).
For some assays here: Entries with a potency or affinity are not part of this list.

How the values were obtained:
Parameters in all cases: scale not given: direction of the effect not stated beside the values
[1] = target: Protein translocase subunit SecA (Escherichia coli (strain K12)) (UniProt P10408); test: Assay to Identify E. coli SecA ATPase Inhibitors; assay type: functional; settings: 30 µM
[2] = target: T1, Ubiquitin-activating enzyme e1, putative (Leishmania donovani (strain BPK282A1)) (UniProt E9BSI1); test: Leishmania donovani Ubiquitin Activating Enzyme (LdE1); assay type: functional; settings: 30 µM
T1 sequence (whole entry): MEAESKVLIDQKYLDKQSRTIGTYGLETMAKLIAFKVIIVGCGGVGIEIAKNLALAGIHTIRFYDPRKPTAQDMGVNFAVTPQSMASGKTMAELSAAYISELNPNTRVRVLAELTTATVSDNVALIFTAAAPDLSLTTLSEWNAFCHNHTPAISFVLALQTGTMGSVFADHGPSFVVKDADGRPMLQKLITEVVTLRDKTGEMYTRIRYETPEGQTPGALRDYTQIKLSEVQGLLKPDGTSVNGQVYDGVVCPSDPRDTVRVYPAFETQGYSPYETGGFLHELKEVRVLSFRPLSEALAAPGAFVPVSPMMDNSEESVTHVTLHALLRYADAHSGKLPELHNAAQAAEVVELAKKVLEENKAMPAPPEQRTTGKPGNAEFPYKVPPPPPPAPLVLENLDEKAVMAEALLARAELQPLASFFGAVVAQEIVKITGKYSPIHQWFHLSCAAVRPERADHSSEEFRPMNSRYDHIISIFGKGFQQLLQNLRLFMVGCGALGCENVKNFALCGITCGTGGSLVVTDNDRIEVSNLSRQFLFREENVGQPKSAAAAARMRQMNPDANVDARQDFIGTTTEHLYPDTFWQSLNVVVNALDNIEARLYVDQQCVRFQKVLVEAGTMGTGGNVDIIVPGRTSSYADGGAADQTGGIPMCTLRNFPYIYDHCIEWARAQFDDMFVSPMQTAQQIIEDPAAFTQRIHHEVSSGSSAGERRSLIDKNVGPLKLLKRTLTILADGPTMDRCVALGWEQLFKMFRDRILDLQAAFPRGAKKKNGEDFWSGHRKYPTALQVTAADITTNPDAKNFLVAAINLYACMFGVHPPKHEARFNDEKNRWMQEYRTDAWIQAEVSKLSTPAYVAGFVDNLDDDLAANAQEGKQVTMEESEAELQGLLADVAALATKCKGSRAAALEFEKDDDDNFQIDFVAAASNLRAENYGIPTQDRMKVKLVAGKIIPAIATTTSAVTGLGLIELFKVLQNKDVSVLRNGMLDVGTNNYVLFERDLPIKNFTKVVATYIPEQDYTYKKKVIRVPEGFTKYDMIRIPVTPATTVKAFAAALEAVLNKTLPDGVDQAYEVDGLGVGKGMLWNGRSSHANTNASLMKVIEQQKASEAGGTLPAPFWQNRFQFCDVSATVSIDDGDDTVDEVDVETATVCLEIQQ

[3] = target: Sialic acid-binding Ig-like lectin 9 (Homo sapiens) (UniProt Q9Y336); test: Hs-Siglec9 ALPHAscreen SOP 20170721; settings: 10 µM
Trypanosoma cruzi = test: Trypanosoma cruzi phosphomannomutase and mannose-1-phosphate guanylyltransferase assay; assay type: functional; settings: 10 µM
[4] = target: T2, Arginase-2, mitochondrial (Homo sapiens) (UniProt P78540); test: in vitro enzyme assay to detect the production of urea directly proportional to the activity of Arginase II; assay type: functional; settings: 33.3 µM; further: in the data most compounds retested in dose-response had high values
T2 sequence (whole entry): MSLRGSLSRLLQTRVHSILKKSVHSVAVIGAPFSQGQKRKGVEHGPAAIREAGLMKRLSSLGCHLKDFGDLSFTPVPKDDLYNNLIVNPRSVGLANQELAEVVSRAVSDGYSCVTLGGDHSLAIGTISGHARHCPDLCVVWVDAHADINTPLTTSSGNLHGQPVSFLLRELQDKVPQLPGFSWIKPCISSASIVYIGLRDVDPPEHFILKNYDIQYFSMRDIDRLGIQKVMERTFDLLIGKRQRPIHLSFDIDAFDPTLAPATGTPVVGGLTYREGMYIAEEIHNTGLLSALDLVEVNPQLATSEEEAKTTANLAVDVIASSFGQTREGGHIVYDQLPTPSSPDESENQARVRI

[5] = target: T3, Proteasome subunit beta (Trypanosoma cruzi) (UniProt O96673); test: Trypanosoma cruzi proteasome chymotrypsin-like activity (TcProtChymo) assay.; further: in the data most compounds retested in dose-response had high values; assay type: functional; settings: 9.37 µM
T3 sequence (whole entry): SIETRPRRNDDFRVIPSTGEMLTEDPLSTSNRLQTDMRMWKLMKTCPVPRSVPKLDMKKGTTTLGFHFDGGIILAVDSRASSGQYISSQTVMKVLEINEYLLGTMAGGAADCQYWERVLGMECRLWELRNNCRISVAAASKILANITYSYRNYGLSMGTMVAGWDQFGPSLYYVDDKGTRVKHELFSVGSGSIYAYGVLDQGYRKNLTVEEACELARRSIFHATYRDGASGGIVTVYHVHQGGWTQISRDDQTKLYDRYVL

Homo sapiens = species on record: Homo sapiens; test: To identify inhibition of the IFN signalling (Jak-Stat) pathway via expression of an eGFP reporter gene under the control of an IFN-stimulated response element (ISRE) containing MxA promoter.; assay type: functional; settings: 30 µM
[6] = target: T4, Tyrosyl-tRNA synthetase, putative (Trypanosoma cruzi (strain CL Brener)) (UniProt Q4DSP6); test: Trypanosoma cruzi tyrosyl tRNA synthetase (TcYRS) _High Tyrosine SOP; assay type: functional; settings: 30 µM; further: in the data most compounds retested in dose-response had high values
T4 sequence (whole entry): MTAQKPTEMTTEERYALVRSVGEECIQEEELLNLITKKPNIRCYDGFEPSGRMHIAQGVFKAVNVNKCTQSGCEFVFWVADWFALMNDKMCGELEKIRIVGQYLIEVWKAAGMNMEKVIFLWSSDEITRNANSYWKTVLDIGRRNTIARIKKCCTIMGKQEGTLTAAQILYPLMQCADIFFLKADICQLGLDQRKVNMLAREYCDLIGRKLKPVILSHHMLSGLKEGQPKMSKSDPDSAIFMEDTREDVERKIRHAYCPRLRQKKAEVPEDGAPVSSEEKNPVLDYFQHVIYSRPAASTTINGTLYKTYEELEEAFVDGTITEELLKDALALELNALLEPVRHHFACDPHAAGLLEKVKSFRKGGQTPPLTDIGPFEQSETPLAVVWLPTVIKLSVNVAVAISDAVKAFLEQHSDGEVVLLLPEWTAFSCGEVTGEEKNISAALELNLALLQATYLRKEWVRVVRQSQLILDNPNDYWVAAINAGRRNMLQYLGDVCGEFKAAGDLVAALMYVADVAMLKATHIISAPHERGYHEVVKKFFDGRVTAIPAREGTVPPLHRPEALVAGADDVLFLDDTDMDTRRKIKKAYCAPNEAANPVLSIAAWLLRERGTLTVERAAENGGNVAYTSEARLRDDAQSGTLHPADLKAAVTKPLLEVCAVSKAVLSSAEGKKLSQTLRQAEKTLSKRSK

[7] = target: T4, Tyrosyl-tRNA synthetase, putative (Trypanosoma cruzi (strain CL Brener)); test: Trypanosoma cruzi tyrosyl tRNA synthetase (TcYRS) SOP; assay type: functional; settings: 30 µM
[8] = target: Chromo domain-containing protein 1 (Saccharomyces cerevisiae (strain ATCC 204508 / S288c) (Baker's yeast)) (UniProt P32657); test: ScCHD-1 Enzyme Inhibition Assay; assay type: functional; settings: 30 µM; further: in the data most compounds retested in dose-response had high values
Sequence of Chromo domain-containing protein 1 (Saccharomyces cerevisiae (strain ATCC 204508 / S288c) (Baker's yeast)) (P32657 whole entry, the tested form may be a part): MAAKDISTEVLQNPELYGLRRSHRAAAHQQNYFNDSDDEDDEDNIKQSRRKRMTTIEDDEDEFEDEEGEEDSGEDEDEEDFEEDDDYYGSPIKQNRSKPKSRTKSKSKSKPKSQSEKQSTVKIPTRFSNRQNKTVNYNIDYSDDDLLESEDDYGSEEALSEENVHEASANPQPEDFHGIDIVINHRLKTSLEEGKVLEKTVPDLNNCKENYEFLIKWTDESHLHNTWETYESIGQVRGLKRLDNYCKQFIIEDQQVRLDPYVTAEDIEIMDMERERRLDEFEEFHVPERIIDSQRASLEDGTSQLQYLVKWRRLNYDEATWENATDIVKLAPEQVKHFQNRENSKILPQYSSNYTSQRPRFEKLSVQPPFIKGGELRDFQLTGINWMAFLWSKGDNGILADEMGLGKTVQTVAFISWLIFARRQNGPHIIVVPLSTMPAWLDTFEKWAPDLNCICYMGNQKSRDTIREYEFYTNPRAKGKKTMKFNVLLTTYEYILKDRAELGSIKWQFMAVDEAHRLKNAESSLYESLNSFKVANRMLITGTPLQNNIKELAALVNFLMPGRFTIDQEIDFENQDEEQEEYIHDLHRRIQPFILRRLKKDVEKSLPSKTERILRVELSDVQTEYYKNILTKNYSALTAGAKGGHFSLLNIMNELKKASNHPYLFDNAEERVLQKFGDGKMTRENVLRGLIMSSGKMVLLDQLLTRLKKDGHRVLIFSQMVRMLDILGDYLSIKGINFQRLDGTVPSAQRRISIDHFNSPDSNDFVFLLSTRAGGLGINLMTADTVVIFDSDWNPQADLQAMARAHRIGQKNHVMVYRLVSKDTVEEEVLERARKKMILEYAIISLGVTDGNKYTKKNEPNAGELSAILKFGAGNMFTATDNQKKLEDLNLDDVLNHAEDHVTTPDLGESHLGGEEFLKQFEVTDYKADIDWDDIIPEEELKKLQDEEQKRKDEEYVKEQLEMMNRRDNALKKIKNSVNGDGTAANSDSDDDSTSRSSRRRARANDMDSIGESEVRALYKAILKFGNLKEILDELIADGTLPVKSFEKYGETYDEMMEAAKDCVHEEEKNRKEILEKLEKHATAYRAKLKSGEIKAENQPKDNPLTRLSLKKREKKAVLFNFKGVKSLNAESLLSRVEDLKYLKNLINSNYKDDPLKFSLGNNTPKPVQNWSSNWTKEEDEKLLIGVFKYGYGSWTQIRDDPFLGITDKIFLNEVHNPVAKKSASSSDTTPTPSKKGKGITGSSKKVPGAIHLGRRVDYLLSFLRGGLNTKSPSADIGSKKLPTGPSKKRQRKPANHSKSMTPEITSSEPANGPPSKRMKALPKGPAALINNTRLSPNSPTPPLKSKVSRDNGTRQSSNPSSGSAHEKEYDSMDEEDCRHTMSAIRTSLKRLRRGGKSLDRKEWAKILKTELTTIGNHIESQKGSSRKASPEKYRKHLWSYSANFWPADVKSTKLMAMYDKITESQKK

Sequence of Protein translocase subunit SecA (Escherichia coli (strain K12)) (P10408 whole entry): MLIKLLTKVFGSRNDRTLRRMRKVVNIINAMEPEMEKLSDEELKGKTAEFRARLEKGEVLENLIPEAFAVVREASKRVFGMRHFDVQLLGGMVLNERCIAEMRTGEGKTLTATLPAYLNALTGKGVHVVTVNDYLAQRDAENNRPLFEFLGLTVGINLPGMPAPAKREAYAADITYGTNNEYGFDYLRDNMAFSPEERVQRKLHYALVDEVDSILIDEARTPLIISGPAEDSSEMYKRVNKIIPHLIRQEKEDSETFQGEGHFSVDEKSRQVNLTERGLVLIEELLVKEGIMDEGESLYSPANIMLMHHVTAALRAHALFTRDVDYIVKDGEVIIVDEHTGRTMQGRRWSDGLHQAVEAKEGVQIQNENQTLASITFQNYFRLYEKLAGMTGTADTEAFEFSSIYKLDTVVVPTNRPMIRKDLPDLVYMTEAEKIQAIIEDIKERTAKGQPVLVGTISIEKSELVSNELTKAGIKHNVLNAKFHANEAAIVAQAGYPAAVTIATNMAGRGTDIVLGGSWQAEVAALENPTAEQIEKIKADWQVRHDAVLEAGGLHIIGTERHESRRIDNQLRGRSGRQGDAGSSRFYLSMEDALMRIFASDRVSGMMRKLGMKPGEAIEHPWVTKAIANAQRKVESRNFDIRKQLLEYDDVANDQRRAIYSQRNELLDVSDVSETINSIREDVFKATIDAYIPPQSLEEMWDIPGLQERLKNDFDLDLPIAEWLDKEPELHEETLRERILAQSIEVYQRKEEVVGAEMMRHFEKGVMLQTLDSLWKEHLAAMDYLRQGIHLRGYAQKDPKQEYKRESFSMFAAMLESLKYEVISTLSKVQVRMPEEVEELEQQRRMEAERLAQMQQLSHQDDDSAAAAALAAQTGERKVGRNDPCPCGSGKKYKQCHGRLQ
Sequence of Sialic acid-binding Ig-like lectin 9 (Homo sapiens) (Q9Y336 whole entry): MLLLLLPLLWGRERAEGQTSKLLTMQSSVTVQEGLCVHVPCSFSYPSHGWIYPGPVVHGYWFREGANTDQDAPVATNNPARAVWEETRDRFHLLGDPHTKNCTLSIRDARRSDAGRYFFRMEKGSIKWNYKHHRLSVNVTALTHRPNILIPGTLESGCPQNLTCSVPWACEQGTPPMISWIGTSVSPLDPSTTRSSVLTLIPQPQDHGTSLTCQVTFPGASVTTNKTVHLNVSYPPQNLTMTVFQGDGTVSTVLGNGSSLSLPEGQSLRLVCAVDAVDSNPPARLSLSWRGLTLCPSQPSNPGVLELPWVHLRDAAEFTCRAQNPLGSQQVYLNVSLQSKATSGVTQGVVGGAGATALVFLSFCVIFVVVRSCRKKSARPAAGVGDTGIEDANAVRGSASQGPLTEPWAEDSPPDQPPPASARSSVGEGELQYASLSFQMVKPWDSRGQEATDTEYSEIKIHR

Row | SMILES | Percent Effect [1] | Percent Effect [2] | Percent Effect [3] | Percent Effect (Trypanosoma cruzi) | Percent Effect [4] | Percent Effect [5] | Percent Effect (Homo sapiens) | Percent Effect [6] | Percent Effect [7] | Percent Effect [8]
1 | Cc1cnc(CN2CCCC2c2noc(C)n2)cn1 (stereo not given) | -3.01% | -2.67% | -1.58% | 0.602% | 0.444% | 14.5% | -11.3% | 11.1% | 12.8% | -6.87%
2 | CC(C)(C)n1ncc2c1NC(=O)CC2c1ccsc1 (stereo not given) | -1.95% | 2.7% | -2.29% | -7.47% | 5.94% | 13.2% | 15.1% | 4.79% | 9.76% | -1.82%
3 | O=C(Cn1c(=O)nc2n1C(=O)N(c1ccccc1)C2)Nc1ccccc1 | -6.94% | 16.2% | 9.15% | 2.23% | 24.8% | 23.6% | 5.58% | 6.92% | 14.6% | 75.6%
4 | Cn1ccc(C(=O)NCc2cccc(N3CCCCC3=O)c2)cc1=O | 2.38% | 13% | 8.44% | -0.373% | -2.66% | 27.5% | 14.9% | 9.8% | 21.2% | -9.09%
5 | Cn1cc(CN2CCCC23CCN(C(=O)c2cccn2C)CC3)cn1 | -1.03% | -6.49% | -3.73% | -0.876% | -2.43% | -0.441% | -15.7% | -0.526% | 0% | -0.154%
6 | COc1ccc(CC(=O)N2C[C@@H]3COC[C@]3(CN(C)C)C2)cc1 | -3.95% | -42.9% | 3.29% | 3.8% | -6.07% | 1.15% | -12.9% | -26.8% | -43.6% | 1.23%
7 | CC(O)CN1CCC(CNCc2ccccc2Br)CC1 (stereo not given) | -0.126% | 10.3% | -8.9% | 11.4% | 1.23% | 10.2% | 8.18% | 4.31% | 20.5% | -5.01%
8 | O=C(CC1CCCC1)N1C[C@@H]2CCN(c3cccnc3)C[C@@H]2C1 | -3.01% | 3.9% | 3.29% | -3.94% | 2.28% | 19.3% | 35.3% | 2.9% | 0% | -2.18%
